# An excerpt weighted towards active compounds, which were near 19% of everything screened.
# uPA generation – cell surface uPA generation inhibition | 0.31% of 330,000 active | Potency, µM (top dose mostly 38.3 µM), for inactives: top-dose activity change, negative = inhibition, usual class: inhibitors | cell surface uPA generation assay, qHTS; active means well fitted inhibition curve with a large enough effect; inconclusive means small, poorly fitted or top-dose-only effect; inactive means no such curve, though single readings can be large or run the other way; tested in mouse RAW 264.7 cells; further: potency means the concentration at half of the fitted maximal effect; nearly all actives have a fitted effect of over 55% in size
# DT40 TDP1 no CPT – qHTS for Inhibitors of human tyrosyl-DNA phosphodiesterase 1 (TDP1): qHTS in cells in absence of CPT; 15% of 420,000 active; DT40 Tdp1-/- hTDP1 cells, no CPT, ATP luminescence, 48 h; AID 686978, 2013; Potency, µM (top dose mostly 46.2 µM), for the others: top-dose activity change, negative = growth inhibition, hits mostly inhibitors; further: potency means the concentration at half of the fitted maximal effect; nearly all actives have a fitted effect of over 55% in size
#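 Compound effects on proliferation are scored in DT40 Tdp1-/-;hTDP1 cells in the absence of CPT. ATP levels (CellTiter-Glo luminescence) are recorded after a ≥48 hr, 37 °C incubation.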
# IL1B secr inh – inflammasome signaling inhibition, IL-1 beta readout. THP-1 LPS/ATP IL-1B secretion, AlphaLISA, 16 h; hits give low values. activity change, % at 57.5 µM. 4.7% of 360,000 active. AID 743279; in the data active means activity change below about -50%; inconclusive means mostly about -30% to -49%
#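 THP-1 cells pretreated 1 hr with compounds (up to 57.5 uM final), then stimulated with LPS (250 ng/mL final) plus ATP (1.25 mM final); secreted IL-1B measured by AlphaLISA after 16 hr, decreased signal indicating inhibition.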
# HT1080 IDH1KD tx – HT-1080 IDH1 knockdown cell toxicity (counter line); HT-1080 IDH1 knockdown viability, ATP luminescence, 48 h; 2% of 360,000 active; Potency, µM (top dose mostly 46.1 µM), for the others: top-dose activity, negative = toxicity, usual class: cytotoxic;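 further: potency means the concentration at half of the fitted maximal effect; 0% = DMSO wells and -100% = cell-free medium wells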
#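 In this qHTS, HT-1080 cells depleted of IDH1 are exposed for 48 h at 37 °C to compound titrations. Toxicity is scored from CellTiter-Glo luminescence, with DMSO as full viability and medium alone as none.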
# HT1080-NT tox – kills 2HG-producing HT-1080-NT fibrosarcoma cells | AID 686970 | 1.6% of 360,000 active | HT-1080-NT fibrosarcoma viability, CellTiter-Glo ATP luminescence, 48 h | Potency, µM (series often up to 46.1 µM), for the others: top-dose activity, negative = less viability, most hits filed as cytotoxic;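 further: NT is the 2HG producing partner of a matched IDH1 knockdown line; potency means the concentration at half of the fitted maximal effect; 0% = DMSO-treated cells and -100% = media-only wells without cells; nearly all actives have a fitted effect of over 55% in size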
#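 Fibrosarcoma NT cells, 750 per well in 5% FBS RPMI, were exposed to compound for 48 hours. Viability: CellTiter-Glo luminescence.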
# DT40 TDP1 CPT – growth inhibition of DT40 Tdp1-/-;hTDP1 cells with camptothecin (screen for TDP1 inhibitors); Potency, µM (doses to about 46.2 µM), for the others: at the top dose activity change, negative = growth inhibition, most hits filed as inhibitors; 12% of 420,000 active; chicken DT40 Tdp1-/-;hTDP1 cells + 20 nM CPT, ATP luminescence, 48 h; AID 686979; further: potency means the concentration at half of the fitted maximal effect; nearly all actives have a fitted effect of over 55% in size
#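 Chicken DT40 Tdp1-/- cells complemented with human TDP1, 400 cells/well, exposed to compounds plus 20 nM camptothecin for at least 48 h at 37 C; viability read as ATP content by CellTiter-Glo luminescence.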
# Numbers without * were called inactive; u = inconclusive; x = no result shown; [ ] = dose if it differs, or a comment. Unless noted, the call rests on the fitted dose curve; in most records, active means well fitted curve in the direction sought with a large enough effect; inconclusive means small, poorly fitted or top-dose-only effect, or another doubt; inactive means no such curve, though single readings can be large; an effect the other way counts as inactive or inconclusive. Unless noted, on the % scale 0 is the no-effect control and ±100 the full control effect.
SMILES,uPA generation,DT40 TDP1 no CPT,IL1B secr inh,HT1080 IDH1KD tx,HT1080-NT tox,DT40 TDP1 CPT
CC(C)Oc1ccccc1NC(=O)CSc1nc2ccccc2c(=O)n1C,u,u,-0.8,u,-2.2%,20.6µM*
CCCCC(=O)N(C)c1c(C)nc2ccc(C(=O)N(C)CCN(C)C)cn12,x,-8.2%,17.7,12.8%,u,-25.0%
CCOc1ccccc1NC(=O)CSc1nc2cccnc2n1C,3.0%,u,9.2,-13.5%,-13.4%,u
Cc1cc(Nc2ccc(C)c(C)c2)c2ccccc2n1,-11.0%,u,x,16.4µM*,u,u
CN(C)S(=O)(=O)c1cccc(CSCc2cccc(S(=O)(=O)N(C)C)c2)c1,-11.4%,2.59µM*,u,u,u,5.8µM*
FC(F)(Cl)c1nnc2ccc(Cl)nn12,-15.5%,u,43.7,u,u,u
CCC(C)Sc1ccc([C@H]2N[C@@](C)(C(=O)OC)[C@H]3C(=O)N(C)C(=O)[C@@H]23)cc1 (stereo partly drawn),-7.1%,u,16.7,8.0%,10.1%,-29.0%
O=C1C(Nc2cccc(O)c2)=C(N2CCCCC2)C(=O)c2ccccc21,12.1%,7.31µM*,-83.6*,u,u,8.2µM*
Cc1ccc(NC2=C(CC(=O)O)C(c3ccc(F)cc3)N(c3ccc(C)cc3)C2=O)cc1 (stereo not drawn),x,u,x,x,x,-22.2%
CCOc1ccc(CCNC(=O)CCn2c(=O)c3cccn3c3ccc(F)cc32)cc1OCC,x,13µM*,x,x,x,u
O=C(OCC(=O)N1CCc2ccccc21)[C@@H]1CC(O)CN1S(=O)(=O)c1ccccc1[N+](=O)[O-] (stereo partly drawn),-5.1%,18.4µM*,-14.8,11.3%,-1.2%,20.6µM*
CCN1C(=O)S/C(=C/c2cn(C)c3ccccc23)C1=O,8.1%,-20.2%,-0.4,15.9%,14.2%,-4.3%
CCc1ccc(NS(=O)(=O)c2ccc3[nH]cc(C(=O)N4CCc5ccccc54)c(=O)c3c2)cc1,0.2%,3.4%,15.5,u,u,-0.2%
Cc1ccc(-c2noc(CCCC(=O)Nc3cccnc3)n2)cc1,-0.2%,20.6µM*,45.3,23.1µM*,-1.1%,u
CC(C)(C)Cc1c(-c2ccc(Cl)cc2)nc2ccc(Cl)cn12,x,u,16.3,u,u,u
Cc1ccc(CNCc2cc3c(C(C)(C)C)nn(-c4ccccc4)c3[nH]c2=O)cc1,u,25.1µM*,-84.8*,u,u,u
COc1cc(NS(=O)(=O)c2cc(C(=O)NCCc3ccccn3)ccc2OC)cc(OC)c1,-5.6%,-25.0%,17.4,-7.9%,-12.8%,3.8%
COc1ccc2c(c1)c1c(c(=O)n(-c3ccc(OC)c(OC)c3)c(=O)n1Cc1ccc(C)cc1)n2C,x,-13.8%,x,x,x,-25.1%
COc1ccc(S(=O)(=O)N2c3ccccc3OCC2c2ccccc2)cc1 (stereo not drawn),-10.9%,23.1µM*,39.2,u,u,18.4µM*
CCCCNC(=O)c1cc2nc(-c3ccc(OC)cc3)cc(C(F)(F)F)n2n1,x,25.9µM*,-5.9,-4.8%,-5.0%,u
Cc1nn(C)c2ncc(C(N)=O)c(Oc3ccc(Cl)cc3)c12,13.5%,u,-1.6,1.7%,-3.5%,-22.3%
CCOC(=O)COc1ccc(C)cc1C(=O)c1ccn2nc(-c3ccc(F)cc3)cc2n1,x,20.6µM*,x,x,x,16.4µM*
CC(C)(C)C(=O)N1CCN(C(=O)c2ccco2)CC1,0.7%,-8.3%,-11.2,-4.1%,-6.7%,-11.0%
CCCCN1C(=O)C(CC(=O)NCc2ccco2)CC(C(=O)N(C)C)=C1C (stereo not drawn),x,0.3%,-13.8,7.4%,4.5%,5.0%
O=c1[nH][nH]c(=O)c(Cl)c1Cl,4.6%,-20.6%,-14.0,4.5%,-0.2%,-7.9%
SMILES,uPA generation,DT40 TDP1 no CPT,IL1B secr inh,HT1080 IDH1KD tx,HT1080-NT tox,DT40 TDP1 CPT
Cc1ccc(CNS(=O)(=O)NCc2cccs2)cc1,7.7%,u,-13.1,-11.7%,-2.0%,-19.9%
O=C(CCCn1c(=S)[nH]c2cc3c(cc2c1=O)OCO3)N1CCN(C2CCCCC2)CC1,4.9%,-29.0%,0.0,3.0%,1.0%,u
O=[N+]([O-])c1ccc(/C=N/Nc2nc(N3CCCCCC3)nc(N3CCCCCC3)n2)o1,-0.1%,u,u,u,u,25.9µM*
CC(C)Nc1nc(NC2CCCC2)nc(N2CCOCC2)n1,-0.9%,u,-99.3*,0.3%,-0.7%,u
CC(=O)Nc1cc(-c2ccncc2)cn2c(-c3ccccc3)cnc12,x,16.4µM*,-9.2,13.6%,23.9%,18.4µM*
Cc1cc(-n2c(C)cc(C(=O)CCl)c2C)no1,-18.9%,0.92µM*,-102.3*,7.31µM*,5.8µM*,1.16µM*
CN(CC(=O)Nc1cccc(F)c1)C(=O)CCc1nc2cc(S(=O)(=O)N3CCOCC3)ccc2n1C,-8.2%,-1.6%,-3.2,11.7%,6.2%,1.9%
COc1cc(Nc2ccc(S(N)(=O)=O)cc2)c([N+](=O)[O-])nc1[N+](=O)[O-],-6.4%,u,-3.4,5.3%,-0.3%,16.4µM*
COc1ccc(NC(=O)CSc2nnnn2-c2ccc(F)cc2)cc1,5.5%,u,-6.7,-16.8%,-4.2%,-11.0%
CS(=O)(=O)N1CCN(C(=O)c2cc(-c3cccnc3)nc3ccc(Cl)cc23)CC1,-0.2%,u,42.7,0.0%,-2.8%,0.0%
CC(=O)c1ccc(Oc2ncnc(N)c2[N+](=O)[O-])cc1,-4.2%,u,-24.3,6.9%,10.4%,23.1µM*
NC(=O)c1ccsc1NC(=O)COC(=O)c1cnccn1,13.4%,-11.3%,4.0,-0.7%,-3.3%,0.9%
CC(C)CN1C(=O)CSCC1(C)C(=O)NC(C)C (stereo not drawn),x,4.2%,-67.9*,-5.1%,4.4%,30.6%
Cc1nnc(SCC(=O)N/N=C/c2cn(-c3ccccc3)nc2-c2ccccc2)n1-c1ccccc1,-4.4%,u,-78.4*,u,u,u
COC(=O)[C@@]1(Cc2ccccc2)[C@@H]2C(=CC(=O)[C@H]2CC(=O)C(=O)N(C)C)CN1C(=O)c1ccccc1,2.82µM*,8.2µM*,-105.3*,20.6µM*,16.4µM*,9.2µM*
O=C(C(Br)=Cc1ccccc1)c1ccccc1,u,1.3µM*,-110.3*,u,5.8µM*,0.731µM*
O=C(Nc1ccncc1)c1ccc(Cl)cc1,-2.8%,-25.5%,15.2,3.0%,6.0%,u
CCCCN1CCc2c([nH]c3ccccc23)C1=O,0.6%,-4.5%,-1.2,12.1%,3.7%,-1.2%
N#Cc1c(-c2ccccc2)cc(-c2ccccc2)nc1SCC(O)CS(=O)(=O)Cc1ccc(Cl)cc1 (stereo not drawn),x,3.26µM*,x,x,x,8.2µM*
CCOC(=O)N1CCC(NC(=O)CN(c2ccc(C(C)C)cc2)S(=O)(=O)c2c(C)nn(C)c2C)CC1,-0.2%,3.8%,4.1,10.3%,2.4%,u
